Measurements from PubChem BioAssay (NCATS).
Records with an inconclusive call do not appear. The source made the active and inactive calls. The call rests on the fitted dose curve; in most records, active means well fitted inhibition curve with a large enough effect; inconclusive means small, poorly fitted or top-dose-only effect; inactive means flat fitted curve, though single readings scatter.

experiment: BET inhibitor-based combinations targeting novel dependencies in MECOM-rearranged (r) AML: AML-194 cell line (AID 2202237; further: nearly all actives have a fitted effect of over 40% in size;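 on viability (% of control): plate controls were vehicle wells for no effect and wells without cells for full effect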); conditions: AML-194 (MECOM-r AML) viability, CellTiter-Glo, 48 h; series mostly up to 46 µM; viability (% of control): at the top concentration
Source text: Ecotropic viral insertion site 1 (EVI1) is located on chromosome 3q26.2 as part of the MECOM (MDS and EVI1 complex) locus. Under normal hematopoiesis, EVI1 is a regulator of hematopoietic stem cell maintenance and self-renewal and EVI1 levels decrease as the cells differentiate. In approximately 5-10% of de novo acute myeloid leukemia (AML) EVI1 is aberrantly expressed, including Chromosomal inv(3)(q21;q26.2) or t(3;3)(q21;q26.2) alterations (MECOM-r) that account for about 50% of AML with EVI1 overexpression 31. AMLs with high levels of EVI1 have a poor prognosis and an overall survival time averaging between 10-14 months. EVI1 overexpression confers resistance in leukemia cells, highlighting the need to develop new targeted therapies for EVI1 overexpressing AMLs.
Here, we performed an unbiased chemical drug screening by evaluating the single agent activity of a collection of 2,480 oncology-focused, approved and investigational drugs (NCATS Mechanism Interrogation Plates, MIPE v5.0) against a panel of seven AML cell lines. These included four MECOM-r cell-lines (AML-191, AML-194, UCSD-AML1 and HNT-34) and three non-MECOM-r AMLs (MV4-11, OCI-AML3 and SET-2). Exploiting the mechanistic redundancy built in the library, we identified target-level sensitivities in MECOM-r AML cells and relative activity as compared to other AML subtypes.
A collection of 2480 mechanistically annotated dugs (MIPE v5.0) was used to screen four 3q26.2 rearranged AML cell lines and three non-3q26.2 rearranged AML cell lines. This library purposely exploits redundancy by including multiple inhibitors of key onco-targets, while simultaneously encompassing mechanistic diversity, targeting more than 800 distinct mechanisms of action. Briefly, cells were seeded in 5 uL of growth media using a Multidrop Combi dispenser into 1536 well white polystyrene tissue culture treated plates (Corning) at a density of 500cells/well. For each cell-line, for each of the 2480 drugs in MIPE v5.0 library, an 11-point dose curve was generated via a 1536 pin-tool. Plates were incubated for 48 hr at standard incubator conditions, covered by a stainless steel gasketed lid to prevent evaporation. Cell viability was determined by luminescence based, Cell Titer Glo assay (Promega). In detail, 3 uL of Cell Titer Glo were added to each well and plates were incubated at room temperature for 15 min with a stainless-steel lid in place. Luminescence readings were taken using a Viewlux (PerkinElmer) with a 2 s exposure time per plate. Compound dose-response curves were normalized to DMSO and empty well controls on each plate. Quantitative drug activity data from dose-response curves was determined utilizing area Under the Curve (AUC) and Z-transformed AUC (Z-AUC, a mean-centering transformation applied to each individual cell-line screened).
Potency means the concentration at half of the fitted maximal effect.

| SMILES | viability (% of control) | Potency |
| --- | --- | --- |
| O=C(O)C1=CC(O)C(O)[C@H](O)C1 (stereo not given in full) | 110% (inactive) | – |
| C[C@]12CC[C@@H]3c4ccc(O)cc4CC[C@H]3[C@H]1[C@@H](O)[C@@H](O)[C@H]2O | 117% (inactive) | – |
| NC[C@H](O)c1ccc(O)c(O)c1 | 102% (inactive) | – |
| O=C(Nc1nc2cccc(-c3ccc(CN4CCS(=O)(=O)CC4)cc3)n2n1)C1CC1 | – | 13.2 µM (active) |
| CCS(=O)(=O)c1cccc(-c2cc(C(=O)NC3CCN(C)CC3)c(C)c3[nH]c4ncc(C)cc4c23)c1 | – | 2.63 µM (active) |
| COc1ccc2c(c1)c(CC(=O)O)c(C)n2C(=O)c1ccc(Cl)cc1 | 95.6% (inactive) | – |
| CCNCc1nc2c(N)nc3ccccc3c2n1CC(C)(C)O | 99% (inactive) | – |
| NC12CC3CC(CC(C3)C1)C2 | 110% (inactive) | – |
| O=C(O)c1ccc(O)c2ncc(N3CCOCC3)cc12 | 109% (inactive) | – |
| Nc1nc(N)c2nc(CNc3ccc(C(=O)NC(CCC(=O)O)C(=O)O)cc3)cnc2n1 (stereo not given) | 116% (inactive) | – |
| COc1cc(C(=O)NC2CCN(C)CC2)c(F)cc1Nc1ncc2c(n1)N(C1CCCC1)CC(F)(F)C(=O)N2C | – | 0.0833 µM (active) |
| O=C1N(c2ccccc2)c2ccccc2C1(Cc1ccncc1)Cc1ccncc1 | 105% (inactive) | – |
| CNc1nc(Nc2ccc(C(=O)N3CCOCC3)cc2OC)ncc1Cl | 105% (inactive) | – |
| Clc1ccc(C(c2ccc(Cl)cc2)n2cc[n+](CC(OCc3ccc(Cl)cc3Cl)c3ccc(Cl)cc3Cl)c2)cc1 (stereo not given) | – | 26.3 µM (active) |
| CC[C@@H]([C@H](C)O)n1ncn(-c2ccc(N3CCN(c4ccc(OCC5CO[C@@](Cn6cncn6)(c6ccc(F)cc6F)C5)cc4)CC3)cc2)c1=O (stereo not given in full) | – | 4.17 µM (active) |
| O=C(O)c1ccc(CCCc2ccc(OCCc3ccc(F)cc3)cc2)o1 | 101% (inactive) | – |
| Nc1ncnc2c1ncn2[C@@H]1O[C@H](CO)[C@@H](O)[C@@H]1O | 109% (inactive) | – |
| CC(=O)SCC(Cc1ccccc1)C(=O)NCC(=O)OCc1ccccc1 (stereo not given) | 92.4% (inactive) | – |
| Cc1cnc(-c2cc(N3CCN(C(=O)CCS(C)(=O)=O)CC3)ncc2Cl)c(C)c1 | 107% (inactive) | – |
| CC(C)c1cc(C(C)C)c(CC(=O)NS(=O)(=O)Oc2c(C(C)C)cccc2C(C)C)c(C(C)C)c1 | 95.8% (inactive) | – |

| SMILES | viability (% of control) | Potency |
| --- | --- | --- |
| Cn1c(=O)c2c(ncn2CC(O)CO)n(C)c1=O (stereo not given) | 110% (inactive) | – |
| Oc1c(Cl)cc(Cl)c2cccnc12 | – | 8.33 µM (active) |
| CC(C)=CC[C@@H](O)C1=CC(=O)c2c(O)ccc(O)c2C1=O | – | 10.5 µM (active) |
| CCn1cc(C(=O)O)c(=O)c2cc(F)c(N3CCNC(C)C3)c(F)c21 (stereo not given) | 96% [at 15.6 µM] (inactive) | – |
| CC1COC2(CCN(c3nc(=O)c4cc(C(F)(F)F)cc([N+](=O)[O-])c4s3)CC2)O1 (stereo not given) | 108% (inactive) | – |
| Cc1nc2c([nH]1)CCN(C(=O)c1ccc(NC(=O)c3ccccc3-c3ccccc3)cc1)c1ccccc1-2 | 97.5% (inactive) | – |
| Nc1ccccc1NC(=O)c1ccc(CNc2nccc(-c3cccnc3)n2)cc1 | – | 1.66 µM (active) |
| CC(=O)NC[C@H]1CN(c2ccc(N3CCOCC3)c(F)c2)C(=O)O1 | 97.8% (inactive) | – |
| NC(=O)c1noc([C@H](CCCC2CCCCC2)CC(=O)NO)n1 | – | 6.61 µM (active) |
| FC(F)(F)c1ccc(Nc2nc(-c3c(C(F)(F)F)nc4ccccn34)cs2)cc1 | – | 0.332 µM (active) |
| CCCc1nc(C(C)(C)O)c(C(=O)O)n1Cc1ccc(-c2ccccc2-c2nn[nH]n2)cc1 | 112% (inactive) | – |
| NCc1ccc(OCCCc2sc(-c3ccc4c(c3)/C(=N/Nc3nc5ccccc5s3)CCC4)nc2C(=O)O)cc1 | 91.6% (inactive) | – |
| Cc1ccc(CN2CCNCC2)cc1NC(=O)CNc1ccc(F)c(F)c1 | 108% (inactive) | – |
| CC(C)(C)NCC(O)c1ccc(O)c(CO)c1 (stereo not given) | 106% (inactive) | – |
| O=C(O)CCC1CCC(c2cc(F)ccc2F)(S(=O)(=O)c2ccc(Cl)cc2)CC1 (stereo not given) | 97% (inactive) | – |
| CC1CNc2c(cccc2S(=O)(=O)N[C@@H](CCCN=C(N)N)C(=O)N2CC[C@@H](C)C[C@@H]2C(=O)O)C1 (stereo not given in full) | 117% (inactive) | – |
| CC(C)(C)c1cc(C(=O)O)c(NC(=O)Nc2ccc3[nH]ncc3c2)s1 | 116% (inactive) | – |
| COc1cc2nccc(Oc3ccc(NC(=O)NC4CC4)c(Cl)c3)c2cc1C(N)=O | 83.2% (inactive) | – |
| Fc1cc(-c2cccc3ncc(-c4cnn(C5CCNCC5)c4)nc23)cc(F)c1CN1CCOCC1 | – | 6.61 µM (active) |
| CC[C@H](NC(C)C)[C@H](O)c1ccc(O)c2[nH]c(=O)ccc12 | 106% (inactive) | – |
